Compounds without any hit were thinned out: in the full panel of roughly 83,000, 20% have a hit.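 Negative percent growth values reflect cell death: -40 means 40% of the cells present at the start died, and -100 means all died.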 A number with no mark means an inactive call. The source made the active and inactive calls.
system: SK-OV-3 ovarian; assay: NCI-60 one-dose screen, 48 h (100 = growth as untreated, 0 = no growth, -100 = all killed); details: 10 µM unless noted
Protocol: Growth inhibition of the SK-OV-3 human tumor cell line is measured as a screen for anti-cancer activity. Cells are grown in 96 well plates and exposed to the test compound for 48 hours. Compounds are tested at a single concentration, which is 10^-5 M for most compounds. The reported endpoint is percent growth (GI% or GIPRCNT), where numbers from 0 - 100% represent growth inhibition, and numbers from -100% - 0 represent cell death. For example, a value of 40 represents 60% growth inhibition. A value of 0 means no net growth occurred over the course of the experiment. A value of -40 indicates 40% of cells at the beginning of the experiment died by the end of the experiment. A value of -100 means all cells are dead at the end of the experiment.
NCI-60 Human Tumor Cell Lines Screen was performed using the standard one-dose NCI protocol, which is described in more detail at https://dtp.cancer.gov/discovery_development/nci-60/default.htm.
Compounds with GIPRCNT values below 10 were considered active. Activity score was based on GIPRCNT using the following formula: […]
Score is 0 for GIPRCNT values of 100 or above, 50 for GIPRCNT values of 0, and 100 for GIPRCNT values of -100.

| Structure (SMILES) | growth |
| --- | --- |
| COc1cc(C2CC(c3cccc(Br)c3)=NN2C(C)=O)cc(OC)c1OC (stereo not given) | 45.3% |
| CC(C)C(=O)Nc1ccc(-c2nc(-c3cccc(OCCN4CCOCC4)c3)c(-c3ccnc(Br)c3)[nH]2)cc1 | 73.6% |
| COc1ccc(NC2=C(Br)C(=O)C(C)=C(C)C2=O)cc1 | 69.4% |
| Nc1nc2ccccc2c2c(=O)c3cc(F)ccc3sc12 | 108% |
| FC(F)(F)c1cc(Nc2ccc3c(OCCCN4CCOCC4)cccc3n2)ccc1Cl | 78.5% |
| C[C@H]1[C@H]2[C@H]3CC[C@@H]4[C@@]5(C)CC[C@H](O)C(C)(C)[C@@H]5CC[C@@]4(C)[C@]3(C)CC[C@]23CO[C@]1(C)[C@@H](C(=O)/C=C\c1cccnc1)C3 | 77.8% |
| CSc1ccc2c(c1)c(CCN)c(C)n2Cc1ccc(Cl)c(Cl)c1 | -91.2% (active) |
| Cc1[nH]c(C(=O)Nc2ccc(C(=O)NCCN)cc2OC(C)C)c(Cl)c1Cl | 90.5% |
| CCOC(=O)c1c(C)oc2ncnc(N3CCN(C(=O)COc4ccc(C(C)(C)C)cc4)CC3)c12 | 85.4% |
| O=c1c2cc(F)ccc2sc2c(NCCN3CCOCC3)nc3ccccc3c12 | 85% |
| O=C(O)CCC(=O)Nc1nnc(-c2ccccc2)s1 | 95.6% |
| COc1ccc(C2=Nn3c(nnc3-c3cc(Cl)cc(Cl)c3Cl)SC2)cc1 | 24.4% |
| CCOC(=O)CCN(C(=O)Nc1ccccc1)C1CCCCC1 | 112% |
| COc1ccc(OC)c(/C=C2\Oc3cc(OCCN4CCC(Cc5ccccc5)CC4)ccc3C2=O)c1 | 93.3% |
| C#Cc1cccc(NC(=O)Nc2ccccc2NC(=O)CCl)c1 | 85.3% [8.25 µM] |
| COc1ccc(CN2c3ccccc3CCc3ccccc32)cc1F | 38.4% |
| CNC(C)[C@H]1CCC2C3CCC4C[C@@H](N(C)C(=O)c5ccccc5)CC[C@]4(C)C3CC[C@@]21C (stereo not given in full) | 67% |
| CCOC(=O)Cn1c(=O)c2c(c3ccccc3n2C)n2nnc(-c3ccccc3)c12 | 103% |
| CN(C)c1ccc2nc3ccc(=[N+](C)C)c([N+](=O)[O-])c-3sc2c1 | 59.2% |
| CCCCNC(=O)Oc1ccc(/C(=C(\C)c2ccc(Cl)cc2)c2ccc(OCCN3CCCCC3)cc2)cc1 | 68.8% |

| Structure (SMILES) | growth |
| --- | --- |
| CC(=O)c1ccc(Nc2nc(C(C)=O)c(C)s2)cc1 | 101% |
| COc1cc(C(=O)c2cnc(-c3c[nH]c4cccc(C)c34)[nH]2)cc(OC)c1OC | 41.1% |
| N#Cc1c(Nc2cccc(Cl)c2)sc(C(=O)c2cc3cc(Cl)ccc3o2)c1N | 97.9% |
| Cc1cc(Cl)ccc1NS(=O)(=O)c1ccc(-c2cnc(C3CC3)o2)cc1 | 50.8% |
| CC(=O)N1CCN(c2ccc(OCC3CO[C@](Cn4ccnc4)(c4ccc(Cl)cc4Cl)O3)cc2)CC1 (stereo not given in full) | 95.5% |
| COc1cccc(-c2nn(-c3ccccc3)cc2-c2ccnc(N3CCOCC3)c2)c1 | 87.9% |
| COc1cc(Nc2nc(NCCN)nc3cc[nH]c(=O)c23)cc(OC)c1 | 51.4% |
| O=C1/C(=C/c2ccc(F)cc2)Sc2c(Br)cccc21 | 84.1% |
| CCOC(=O)C1=C(N)Oc2c(sc3c(CC)cccc23)C1c1ccc(F)cc1 (stereo not given) | 50.6% |
| Cc1cc(=O)oc2cc(OC(=O)N3CCN(C)CC3)ccc12 | 110% |
| c1ccc(OCc2nnc(-c3ccc(Oc4ccccc4)cc3)o2)cc1 | 96.9% |
| C=CCc1cc(C)ccc1NC(C(=O)NCC(=O)OC)c1ccccc1 (stereo not given) | 91.2% |
| COC1=C(C)C(=O)c2c(c(CCCl)c3n2CCC3OC(C)=O)C1=O (stereo not given) | -21.6% (active) |
| Cc1ccc(C(=O)NCCNc2nccc(-c3c(-c4cccc(F)c4)nc4sccn34)n2)cc1 | 64.3% |
| O=c1c2cccc(F)c2sc2c(NCCCNCCO)nc3ccccc3c12 | 56.2% |
| CCCCCCn1c(-c2ccc(C(=O)O/N=C(\N)c3ccc4c(c3)OCO4)cc2)nc(-c2ccccc2)c1-c1ccccc1 | 98.7% |
| O=C1c2ccccc2NC(n2sc3ccccc3c2=O)N1c1ccccc1 (stereo not given) | 103% |
| CCOC(=O)C1=C(N)Oc2c(sc3c(C)cccc23)C1c1ccc(OC)cc1 (stereo not given) | 57.7% |
| CCCCCCCCCCCCCCCCCCOc1ccccc1CCCOP(=O)(O)OCC[N+](C)(C)C | 85% |
| CCc1cccc2c3c(sc12)C(c1ccc(F)cc1)C(C#N)=C(N)O3 (stereo not given) | 78.5% |

From PubChem BioAssay (NCI)
